Measured values taken from PMC11062922 (Nature Chemical Biology, 2023).

Key:
Set-up in all cases: species or system human, MV4-11 + K-562 + COLO205 + SK-N-BE2 + OVCAR-8
DDR1 = conditions: compound concentrations: 100 nM and 1000 nM (sheet 'Samples')
DDR2 = conditions: compound concentrations: 100 nM and 1000 nM (sheet 'Samples')
FLT3 = conditions: compound concentrations: 100 nM and 1000 nM (sheet 'Samples')
[1] = system: JAK1(JH2domain-pseudokinase); conditions: compound concentrations: 100 nM and 1000 nM (sheet 'Samples')
MAP3K4 = conditions: compound concentrations: 100 nM and 1000 nM (sheet 'Samples')
MLK1 = conditions: compound concentrations: 100 nM and 1000 nM (sheet 'Samples')
NEK6 = conditions: compound concentrations: 100 nM and 1000 nM (sheet 'Samples')
PKAC-beta = conditions: compound concentrations: 100 nM and 1000 nM (sheet 'Samples')
[2] = system: RSK1(Kin.Dom.1-N-terminal); conditions: compound concentrations: 100 nM and 1000 nM (sheet 'Samples')
SYK = conditions: compound concentrations: 100 nM and 1000 nM (sheet 'Samples')
PSMC4 = conditions: read-out: apparent Kd; compound concentrations: 100 nM and 1000 nM (sheet 'Samples'), CATDS: 0.17422831247088; n = 1
CDK1 = conditions: read-out: apparent Kd; compound concentrations: 100 nM and 1000 nM (sheet 'Samples'), CATDS: 4.2052312432732299E-3; n = 1
FN3K = conditions: read-out: apparent Kd; compound concentrations: 100 nM and 1000 nM (sheet 'Samples'), CATDS: 4.2262124169733604E-3; n = 1
MAPK3 = conditions: read-out: apparent Kd; compound concentrations: 100 nM and 1000 nM (sheet 'Samples'), CATDS: 4.9102061744830498E-3; n = 1
MAPK7 = conditions: read-out: apparent Kd; compound concentrations: 100 nM and 1000 nM (sheet 'Samples'), CATDS: 3.9838262564481702E-3; n = 1
PKMYT1 = conditions: read-out: apparent Kd; compound concentrations: 100 nM and 1000 nM (sheet 'Samples'), CATDS: 4.7786675943352697E-3; n = 1
SLC25A5 = conditions: read-out: apparent Kd; compound concentrations: 100 nM and 1000 nM (sheet 'Samples'), CATDS: 3.4931763386449499E-3; n = 1
TAOK2 = conditions: read-out: apparent Kd; compound concentrations: 100 nM and 1000 nM (sheet 'Samples'), CATDS: 4.3468745935786399E-3; n = 1
TESK1 = conditions: read-out: apparent Kd; compound concentrations: 100 nM and 1000 nM (sheet 'Samples'), CATDS: 1.6628532352141699E-2; n = 1
TUBB6 = conditions: read-out: apparent Kd; compound concentrations: 100 nM and 1000 nM (sheet 'Samples'), CATDS: 3.8955620012379099E-3; n = 1
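Throughout, for Kinobeads Data: kinobeads ε competition pulldown from cell lysate, compound preincubated 45 min at 4 °C, bound kinases quantified by LC–MS/MS relative to DMSO control.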

Q: For COc1cc(Nc2ncc3c(C)nc(-c4cc5ccccc5[nH]4)n3n2)cc(OC)c1OC [GW869516X], which “Kinobeads Data” value (DDR1) is on record?
A: The value was “no target”.

Q: And the “Kinobeads Data” value (DDR2)?
A: The value was “no target”.

Q: What about the “Kinobeads Data” value (FLT3) of the same molecule?
A: The value was “no target”.

Q: And the “Kinobeads Data” value [1]?
A: Its value is “no target”.

Q: And the “Kinobeads Data” value (MAP3K4)?
A: The value was “no target”.

Q: And the “Kinobeads Data” value (MLK1)?
A: The value was “no target”.

Q: And the “Kinobeads Data” value (NEK6)?
A: The value was “no target”.

Q: What about the “Kinobeads Data” value (PKAC-beta) of the same molecule?
A: Its value is “no target”.

Q: And the “Kinobeads Data” value [2]?
A: Its value is “no target”.

Q: And the “Kinobeads Data” value (SYK)?
A: Its value is “no target”.

Q: How did the potency estimated from few doses (PSMC4) turn out when O=C1NC(=O)/C(=C/c2ccc3ncccc3c2)S1 [RO4603632-000] was run?
A: The potency estimated from few doses was 1.73 µM.

Q: For Cn1ncc2c(N)ncnc21 [SKF-18267], which potency estimated from few doses (CDK1) is on record?
A: Its potency estimated from few doses is 1.18 µM.

Q: What about the potency estimated from few doses (FN3K) of the same molecule?
A: Its potency estimated from few doses is 1.17 µM.

Q: And the potency estimated from few doses (MAPK3)?
A: The potency estimated from few doses was 0.844 µM.

Q: And the potency estimated from few doses (MAPK7)?
A: The potency estimated from few doses was 1.35 µM.

Q: What about the potency estimated from few doses (PKMYT1) of the same molecule?
A: Its potency estimated from few doses is 0.892 µM.

Q: What about the potency estimated from few doses (SLC25A5) of the same molecule?
A: Its potency estimated from few doses is 1.95 µM.

Q: What about the potency estimated from few doses (TAOK2) of the same molecule?
A: The potency estimated from few doses was 1.1 µM.

Q: And the potency estimated from few doses (TESK1)?
A: The potency estimated from few doses was 0.136 µM.

Q: What about the potency estimated from few doses (TUBB6) of the same molecule?
A: The potency estimated from few doses was 1.43 µM.
